The record followed here is PubChem BioAssay (Tox21).

Results filed as inconclusive are left out. Active and inactive are the calls of the source. Unless noted, the call rests on the fitted dose curve; in most records, active means well fitted curve in the direction sought with a large enough effect in the repeat runs; inconclusive means weak or mixed curves; inactive means no such curve, though single readings can be large; an effect the other way counts as inactive or inconclusive.

The nature of assay [1]: qHTS assay for small molecules that induce genotoxicity in human embryonic kidney cells expressing luciferase-tagged ATAD5 (AID 651632). Further: nearly all actives have a fitted effect of over 15% in size. The procedure, abridged: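 Concentration-response screen for ATAD5 upregulation in HEK293T luciferase reporter cells; 16 hr treatment at 37C, then luminescence after 30 min with Amplite at room temperature.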
On the technique in general: In qHTS, concentration-response curves come from the screen itself.

Assay [2] is described as follows: qHTS assay for small molecule disruptors of the mitochondrial membrane potential - cell viability (AID 720634; calls by dose curve;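 further: human HepG2 liver cancer cells; series mostly up to about 83 µM; nearly all actives have a fitted effect of over 20% in size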). The procedure, abridged: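 In this qHTS format, HepG2 cells plated overnight were pinned with compound, incubated 1 hr, and assayed for ATP luminescence with CellTiter-Glo after m-MPI dye addition.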
The nature of assay [3]: qHTS assay to test for compound auto fluorescence at 590 nm (red) in HepG2 cells (AID 720674). The procedure, abridged: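 HepG2 cells, 2,000 per well in MEM with 10% FBS, attached overnight at 37 C, then got 23 nL compound or DMSO. After 1 hr at 37 C, 5% CO2, red fluorescence was read at 540/590 nm against Rose Bengal sodium as reference.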
A short description of assay [4]: qHTS assay to test for compound auto fluorescence at 535 nm (green) in HepG2 cells (AID 720675).
A short description of assay [5]: qHTS assay to test for compound auto fluorescence at 460 nm (blue) in HEK293 cells (AID 720678). The procedure, abridged: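 Blue-channel (Ex/Em 405/460 nm) intensity measured in HEK293 cultures after overnight compound exposure at 37C; signal expressed relative to triamterene. Cells plated 2,000 per well in 10% dialyzed FBS medium and allowed 4-5 hr to attach.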

The nature of assay [6]: qHTS assay to test for compound auto fluorescence at 590 nm (red) in HEK293 cells (AID 720679). The gist of the method:
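Red-channel autofluorescence (Ex/Em 540/590 nm; Rose Bengal sodium reference) was measured after overnight 37C, 5% CO2 exposure of attached HEK293 cells, 2,000 per well in medium with 10% dialyzed FBS.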

The nature of assay [7]: qHTS assay to test for compound auto fluorescence at 460 nm (blue) in HEK293 cell free culture (AID 720681). The gist of the method: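 Compounds were added to cell-free DMEM with 10% FBS and fluorescence read directly. The blue channel used 405 nm excitation and 460 nm emission, with triamterene as the reference fluorophore.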
Assay [8] can be described thus: qHTS assay to test for compound auto fluorescence at 535 nm (green) in HEK293 cell free culture (AID 720682). The procedure, abridged:
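No cells present: wells hold DMEM supplemented with 10% FBS, into which compound or vehicle is pinned. Green emission is then recorded (485 nm excitation, 535 nm emission) and scaled to fluorescein.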

Assay [9] can be described thus: qHTS assay to test for compound auto fluorescence at 590 nm (red) in HEK293 cell free culture (AID 720683). The procedure, abridged: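 Cell-free wells of DMEM with 10% FBS received compound, and intrinsic fluorescence was read at excitation/emission 540/590 nm. Values expressed as equivalence to Rose Bengal sodium.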
The nature of assay [10]: qHTS assay to test for compound auto fluorescence at 590 nm (red) in HepG2 cell free culture (AID 720684). The procedure, abridged: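 Auto fluorescence equivalency versus Rose Bengal sodium, red channel Ex/Em 540/590 nm; compounds in cell-free MEM/10% FBS; DMSO vehicle control.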
Assay [11] in a line: qHTS assay to test for compound auto fluorescence at 460 nm (blue) in HepG2 cell free culture (AID 720685). The gist of the method:
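Cell-free plates of MEM plus 10% FBS received 23 nL compound or DMSO vehicle; blue-channel (405/460 nm) intensity scored against triamterene as reference fluorophore.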

Assay [12] can be described thus: qHTS assay to test for compound auto fluorescence at 460 nm (blue) in HepG2 cells (AID 720687). The gist of the method:
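HepG2 cells in MEM with 10% FBS, attached overnight at 37 C, were exposed to compound or DMSO for 1 hr at 37 C, 5% CO2. Blue fluorescence was read at 405/460 nm, with triamterene as reference fluorophore.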

For assay [13], the target named is Glucocorticoid receptor (Homo sapiens) (UniProt P04150). The assay can be described thus: qHTS assay to identify small molecule agonists of the glucocorticoid receptor (GR) signaling pathway (AID 720691; active means well fitted activation curve with a large enough effect in the signal ratio in the repeat runs, not every such curve was filed as active; the % refers to the signal ratio). The gist of the method:
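Measures GR pathway activation through a GRE-beta-lactamase reporter stably integrated in HeLa cells, with 18 h compound treatment at 37 C and fluorescence detection using a FRET substrate.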

Assay [14] has the same target. The assay can be described thus: qHTS assay to identify small molecule antagonists of the glucocorticoid receptor (GR) signaling pathway (AID 720692; active means well fitted inhibition curve with a large enough effect in the signal ratio in the repeat runs, not every such curve was filed as active; the % refers to the signal ratio). The gist of the method:
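Tox21 10K library screened in concentration-response for blockade of dexamethasone (5 nM final)-induced GRE-bla reporter activity in HeLa cells; 18 h treatment, fluorescence read.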

A short description of assay [15]: qHTS assay to test for compound auto fluorescence at 535 nm (green) in HEK293 cells (AID 720680).
A short description of assay [16]: qHTS assay to test for compound auto fluorescence at 535 nm (green) in HepG2 cell free culture (AID 720686).
Assay [17] can be described thus: qHTS assay for small molecules that induce genotoxicity in human embryonic kidney cells expressing luciferase-tagged ATAD5 - cell viability (AID 651634; calls by dose curve; further: nearly all actives have a fitted effect of over 25% in size). The procedure, abridged: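 15.5 hr compound or vehicle exposure of HEK293T cells expressing luciferase-tagged ATAD5 at 37C; live-cell protease activity is read by fluorescence after 30 min of CellTiter-Fluor.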

The nature of assay [18]: qHTS assay for small molecule disruptors of the mitochondrial membrane potential (AID 720635). Further: potency means the concentration at half of the fitted maximal effect. The gist of the method:
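HepG2 cells exposed to compound 1 hr at 37C, then Mito-MPS dye 30 min. Ratio read of aggregate (540/590 nm) versus monomer (490/535 nm) fluorescence.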

Chain of Glucocorticoid receptor (Homo sapiens) (P04150 whole entry, looked up): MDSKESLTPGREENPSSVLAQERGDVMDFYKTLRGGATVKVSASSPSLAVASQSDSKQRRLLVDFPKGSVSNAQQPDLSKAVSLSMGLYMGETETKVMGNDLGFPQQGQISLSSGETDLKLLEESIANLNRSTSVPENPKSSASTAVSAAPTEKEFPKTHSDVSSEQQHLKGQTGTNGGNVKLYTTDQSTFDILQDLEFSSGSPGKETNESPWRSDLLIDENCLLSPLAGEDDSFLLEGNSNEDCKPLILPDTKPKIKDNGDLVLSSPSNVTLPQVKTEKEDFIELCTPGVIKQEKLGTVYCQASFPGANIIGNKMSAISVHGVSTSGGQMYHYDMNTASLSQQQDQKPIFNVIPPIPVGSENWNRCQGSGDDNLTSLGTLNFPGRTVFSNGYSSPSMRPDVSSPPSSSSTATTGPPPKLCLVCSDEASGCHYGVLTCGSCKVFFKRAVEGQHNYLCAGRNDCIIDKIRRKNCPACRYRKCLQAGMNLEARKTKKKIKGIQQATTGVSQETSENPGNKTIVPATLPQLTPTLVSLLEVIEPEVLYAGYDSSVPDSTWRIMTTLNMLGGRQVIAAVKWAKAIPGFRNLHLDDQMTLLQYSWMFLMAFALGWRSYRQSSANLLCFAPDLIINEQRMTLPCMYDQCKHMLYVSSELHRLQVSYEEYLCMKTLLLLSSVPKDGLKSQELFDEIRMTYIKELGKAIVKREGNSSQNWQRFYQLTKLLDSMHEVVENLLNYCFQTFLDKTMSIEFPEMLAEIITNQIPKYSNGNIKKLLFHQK

As for `O=C1OC(=O)C2C1C1(Cl)C(Cl)=C(Cl)C2(Cl)C1(Cl)Cl` (stereo not given), the Potency entry in assay [1], in assay [2] and in [14] was “inactive” each time. Further, the result in [3], in assay [4], in assay [5], in [6], in assay [7] and in [8] was inactive. Besides, the result in [9], in [10], in [11], in assay [12] and in assay [13] was inactive.
With `COC(=O)c1ccccc1S(=O)(=O)NC(=O)Nc1nc(C)cc(C)n1`, the Potency result in assay [1], in assay [2] and in [14] was “inactive” each time. Further, the result in assay [3], in assay [4], in assay [6], in [15], in assay [7] and in assay [8] was inactive. For the same compound, the compound was called inactive in assay [9], in assay [10], in assay [11], in assay [16], in assay [12] and in assay [13].
With `C1CCC(C2CCCCC2)CC1`, the Potency result in [1], in assay [17] and in assay [2] was “inactive” throughout. The outcome in [3], in assay [4], in assay [5], in assay [6], in assay [15] and in assay [7] was inactive. In addition, the result in [8], in [9], in assay [10], in assay [11], in assay [16] and in assay [12] was inactive.
`c1cc[c]([Hg][c]2ccccc2)cc1`: the Potency entry in [17] was “inactive”. In addition, the Potency in assay [18] is 15.4 µM (active). For the same compound, the outcome in assay [3], in assay [4], in assay [5], in assay [6], in assay [15] and in [7] was inactive. Further, the compound was classed as inactive in assay [8], in assay [9], in assay [10], in [11], in assay [16] and in [12]. For the same compound, the outcome in assay [13] was inactive.
Turning to `CCSC(=O)N(CC)C1CCCCC1`, the Potency result in assay [1], in [17] and in assay [2] was “inactive” in each case. The compound was called inactive in assay [3], in [4], in assay [6], in assay [15], in [7] and in assay [8]. Moreover, the compound was called inactive in assay [9], in [10], in [11], in assay [16], in assay [12] and in assay [13].
As to `CC1CN1P(=O)(N1CC1C)N1CC1C` (stereo not given), the Potency result in [1], in assay [17] and in [2] was “inactive” throughout. The compound was called inactive in assay [3], in assay [4], in [6], in assay [15], in [7] and in [9]. The outcome in assay [10], in [11], in [16] and in assay [12] was inactive.
With `CCOP(=S)(Oc1cnc(C(C)(C)C)nc1)OC(C)C` (stereo not given), the Potency result in [1] and in [2] was “inactive” each time. Also, the result in assay [3], in assay [4], in assay [5], in [6], in [15] and in assay [7] was inactive. Moreover, the outcome in assay [8], in [9], in [10], in assay [11], in assay [16] and in assay [12] was inactive. In addition, the result in assay [13] was inactive.
Regarding `O=[N+]([O-])c1cccc2c([N+](=O)[O-])cccc12`, the Potency entry in assay [1] and in assay [17] was “inactive” throughout. The result in assay [3], in assay [4], in [5], in assay [6], in [15] and in assay [7] was inactive. Besides, the outcome in assay [8], in assay [9], in assay [10], in assay [11], in assay [16] and in assay [12] was inactive. The compound was classed as inactive in [13].
In the case of `C#CCN1C(=O)COc2cc(F)c(N3C(=O)C4=C(CCCC4)C3=O)cc21`, the Potency result in assay [1] and in assay [14] was “inactive” each time. Further, the compound was called inactive in assay [3], in assay [4], in [5], in assay [6], in assay [15] and in [7]. The result in assay [8], in assay [9], in assay [10], in [11], in [12] and in assay [13] was inactive.
Regarding `CC(C)(C)OC(=O)c1ncn2c1[C@@H]1CCCN1C(=O)c1c(Br)cccc1-2`, the Potency result in assay [1], in assay [17] and in [2] was “inactive” throughout. Moreover, the call in assay [3], in [4], in [6], in [15], in assay [7] and in [8] was inactive. Further, the call in [9], in assay [10], in assay [11], in assay [16] and in assay [12] was inactive.
